Compounds without any hit were thinned out: in the full panel of roughly 83,000, 20% have a hit.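 In brief: 96-well plates, 48 h treatment, single concentration, percent growth endpoint.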 Values without a mark were called inactive. Active and inactive are the calls of the source. Rule for the calls: active = growth percent below 10; inactive = the rest.
How the values were obtained:
Assay in all cases: NCI-60 one-dose screen, 48 h (100 = growth as untreated, 0 = no growth, -100 = all killed)
Conditions in all cases: 10 µM unless noted
NCI-H23 lung = tested on: NCI-H23 lung
NCI-H226 lung = tested on: NCI-H226 lung
NCI-H322M lung = tested on: NCI-H322M lung
HOP-62 NSCLC = tested on: HOP-62 NSCLC
NCI-H460 lung = tested on: NCI-H460 lung
HOP-92 NSCLC = tested on: HOP-92 NSCLC
NCI-H522 lung = tested on: NCI-H522 lung
A549/ATCC NSCLC = tested on: A549/ATCC NSCLC
786-0 renal = tested on: 786-0 renal
COLO 205 colon = tested on: COLO 205 colon
DU-145 prostate = tested on: DU-145 prostate
K-562 leukemia = tested on: K-562 leukemia
MALME-3M melanoma = tested on: MALME-3M melanoma
MDA-MB-231 breast = tested on: MDA-MB-231 breast
RXF 393 renal = tested on: RXF 393 renal
SF-268 CNS = tested on: SF-268 CNS
SF-295 CNS = tested on: SF-295 CNS
SF-539 CNS = tested on: SF-539 CNS
UACC-257 melanoma = tested on: UACC-257 melanoma
M14 melanoma = tested on: M14 melanoma

| SMILES | growth (NCI-H23 lung) [%] | growth (NCI-H226 lung) [%] | growth (NCI-H322M lung) [%] | growth (HOP-62 NSCLC) [%] | growth (NCI-H460 lung) [%] | growth (HOP-92 NSCLC) | growth (NCI-H522 lung) [%] | growth (A549/ATCC NSCLC) [%] | growth (786-0 renal) | growth (COLO 205 colon) [%] | growth (DU-145 prostate) [%] | growth (K-562 leukemia) [%] | growth (MALME-3M melanoma) [%] | growth (MDA-MB-231 breast) [%] | growth (RXF 393 renal) | growth (SF-268 CNS) [%] | growth (SF-295 CNS) [%] | growth (SF-539 CNS) [%] | growth (UACC-257 melanoma) [%] | growth (M14 melanoma) [%] |
| --- | --- | --- | --- | --- | --- | --- | --- | --- | --- | --- | --- | --- | --- | --- | --- | --- | --- | --- | --- | --- |
| O=C(CCc1nnc2sc(OCc3ccccc3)nn12)c1nc2ccc([N+](=O)[O-])cc2[nH]1 | 84.6 | 94.8 | 93.3 | 102 | 105 | 106% | 79.2 | 94.3 | 108% | 99.5 | 103 | 87.7 | 96.1 | 95.7 | 123% | 94.5 | 97 | 98.4 | 106 | 102 |
| COc1ccc(-n2cc(COc3ccc4c5ccnc(C)c5n(CC(C)C)c4c3)nn2)cc1 | 61.9 | 52.3 | 88.7 | 56.6 | 69.5 | 44.9% | 37.3 | 67.1 | 73.9% | 68.6 | 88.3 | 27.3 | 71.2 | 73.1 | 57.5% | 79 | 60.6 | 82.6 | 52.7 | 71.5 |
| O=Cc1[nH]c(Sc2ccccc2)c2ccccc12 | 67.2 | 66.9 | 91.7 | 85.6 | 90.5 | 45.7% | 107 | 96.1 | 81.1% | 64.8 | 83 | 35.5 | 58.2 | 85.1 | 75.1% | 75 | 114 | 78.8 | 77.7 | 81.3 |
| C#CC[C@@H]1C[C@]2(C)[C@H]3CC[C@@H]4[C@H]5[C@H](C(=C)C)CC[C@]5(C(=O)O)CC[C@@]4(C)[C@]3(C)CC[C@H]2C(C)(C)[C@H]1O | 47.9 | 29.1 | 67.5 | 59 | 10.4 | -6.27% (active) | 61.8 | 16.9 | -1.51% (active) | 83.2 | 57.4 | 35.1 | 53 | 20.8 | 6.63% (active) | 66.5 | 12.8 | 53.8 | 70.9 | 60.3 |
| CC(=O)c1ccc(NC(=O)CSc2nnc(-c3cc(-c4ccc(Cl)cc4)nc4ccccc34)o2)cc1 | 61 | 96.4 | 97.8 | 80.6 | 46 | 94.2% | 60.9 | 76.7 | 63.5% | 96.6 | 90 | 63 | 70.8 | 53.7 | 87.2% | 82.4 | 88.3 | 74.2 | 97.5 | 77.6 |
| NS(=O)(=O)c1ccc(-n2nc(-c3ccccc3)ccc2=O)cc1 | 101 | 100 | 115 | 102 | 104 | 97.1% | 89.9 | 112 | 93.8% | 125 | 109 | 89.3 | 82.5 | 108 | 125% | 106 | 260 | 95.3 | 111 | 118 |
| CC(=O)Nc1ccc2c(c1)Cc1cc(F)ccc1-2 | 90.8 | 99.2 | 86.9 | 84.8 | 106 | 93.4% | 73.7 | 92.5 | 98% | 124 | 96.4 | 91.4 | 104 | 101 | 117% | 80.7 | 101 | 97 | 99.7 | 110 |
